Screen size: about 96,000 compounds; about 19,000 (20%) were called active. These entries were drawn from the full list. Unmarked numbers belong to inactive results.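 How the source made its calls: active means blocking of liver enzyme CYP2C9 beyond about 50% at 5 µM (limit read from the data); inactive means the rest.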
These compounds were tested against Cytochrome P450 2C9 (Homo sapiens) (UniProt P11712) (assay: blockers of cytochrome P450 2C9 activity – biochemical, luminescence, ADME assay, primary screen (AID 777)). Settings: CYP2C9 Supersomes, luciferin-H conversion, at 5 µM, stronger effect = higher value.
Sequence of Cytochrome P450 2C9 (Homo sapiens) (P11712 whole entry, looked up): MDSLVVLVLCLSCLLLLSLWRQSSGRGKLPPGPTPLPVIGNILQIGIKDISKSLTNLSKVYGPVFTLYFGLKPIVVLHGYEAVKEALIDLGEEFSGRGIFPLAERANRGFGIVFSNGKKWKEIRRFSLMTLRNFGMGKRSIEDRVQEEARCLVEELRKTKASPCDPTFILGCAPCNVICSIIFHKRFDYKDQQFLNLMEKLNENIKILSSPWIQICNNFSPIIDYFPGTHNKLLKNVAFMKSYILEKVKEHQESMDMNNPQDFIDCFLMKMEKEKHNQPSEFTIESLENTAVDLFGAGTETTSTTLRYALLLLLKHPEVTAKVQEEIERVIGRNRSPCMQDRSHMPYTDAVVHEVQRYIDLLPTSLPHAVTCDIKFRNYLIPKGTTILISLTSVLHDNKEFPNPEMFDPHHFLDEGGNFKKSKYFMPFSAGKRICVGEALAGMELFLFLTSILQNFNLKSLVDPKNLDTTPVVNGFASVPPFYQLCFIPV
In the case of Cc1ccc2[nH]c3c(c2c1)CN(C(=O)CN1CCN(c2ccccc2)CC1)CC3, the inhibition is reported as 30.7%. Work on CC1=C(C(=O)OCc2ccccc2)C(c2ccco2)n2ncnc2N1 (stereo unspecified) yielded an inhibition of 17.6%. Compound O=C(Cc1ccc(F)cc1)NC1CCCC1 has an inhibition of -37.8%. In the case of COc1ccccc1Oc1ccc(S(=O)(=O)Nc2cccnc2)cc1, the inhibition is reported as 84.9% (active). C=CCn1c(N)cc(=O)nc1SCC(=O)Nc1cccc2ccccc12 was tested, and the inhibition was -3.7%. Work on Cc1cc(=O)oc2cc(OC(C)C(=O)Nc3ccc(N4CCOCC4)cc3)ccc12 (stereo unspecified) yielded an inhibition of -6.3%. CCOC(=O)N1CCN(C(=O)CNC(=O)Cc2ccc(Cl)cc2)CC1 was tested, and the inhibition was 10.1%. With CCCOP(=O)(c1ccc(N(C)C)cc1)C(O)c1cc(OC)c(OC)c(OC)c1 (stereo unspecified) the inhibition was -3.1%. With COc1ccc(-c2cn(-c3ccc(C)cc3)c(=O)n2CC(=O)Nc2ccc(OC)c(OC)c2)cc1 the inhibition was 80.5% (active). Compound O=c1[nH]nc(CSCc2ccccc2Cl)[nH]1 has an inhibition of -20.8%. N/C(=N\OC(=O)CCC1CCCCC1)c1ccccn1 gave an inhibition of 0.9%. Cc1cc(=O)oc(C)c1C(=O)N1CCCCC1 showed an inhibition of 4.9%. Work on O=C(c1cnn2ccccc12)N1CCc2ccccc21 yielded an inhibition of -42.7%. With COc1cccc(-n2cc3c(c2-c2ccccc2)c(=O)n(C)c(=O)n3C)c1 the inhibition was 64.6% (active). COc1ccc(CN2CCn3ncc(C(=O)Nc4ccc(Cl)cc4Cl)c3C2=O)cc1 was tested, and the inhibition was 14.3%. With Cc1ccc(NC(=S)Nc2ncccc2C)c(C)c1 the inhibition was -26.1%. For C=CCNC(=O)c1sc(SC)cc1-c1ccc(Cl)cc1, the inhibition was 64% (active). In the case of O=C(NCc1cn2ccsc2n1)Nc1cccc(Cl)c1, the inhibition is reported as -17.8%. With COc1cc(OC)c(C(=O)NC2CCCCCC2)cc1OC the inhibition was 34.4%. With Cc1cccc(C)c1N1CCN(S(=O)(=O)N2CCOCC2)CC1 the inhibition was 22.3%. In the case of Cc1cc(C)c(C#N)c(SCc2[nH]nc3c2C(c2ccccc2)C(C#N)=C(N)O3)n1 (stereo unspecified), the inhibition is reported as 18.4%. With CCNS(=O)(=O)c1ccc(NC(=O)Nc2cccc(C(F)(F)F)c2)cc1 the inhibition was 34.1%. Work on CCn1c(Cc2ccccc2)nnc1SCc1nc2ccccc2c(=O)[nH]1 yielded an inhibition of -61.8%. COc1ccc(C(=O)N2CCC(C(=O)Nc3cccc(C)c3)CC2)cc1OC showed an inhibition of 8.3%. Cc1cc(C)n(-c2c(F)c(F)c(COC(=O)c3ccccc3)c(F)c2F)n1 showed an inhibition of 2.6%. With CC(C)C(=O)N1CCN(c2nc(-c3ccccc3)c3c(c2C#N)CC(C)(C)OC3)CC1 the inhibition was 97.1% (active). CSCc1cc(N2CCOCC2)nc(SCc2ccc(Cl)cc2Cl)n1 was tested, and the inhibition was 57.5% (active). COc1ccc(-c2nc(-c3ccccc3)no2)c(OC)c1 showed an inhibition of -7%. Cc1cc(C)c(S(=O)(=O)NCCCN2CCOCC2)cc1Br was tested, and the inhibition was -101%. For Cc1ccc(-c2cc(C(=O)N/N=C/C=C/c3ccco3)c3ccccc3n2)cc1C, the inhibition was 34%. In the case of COc1ccccc1-n1cnc2cc(C(=O)NCC3CCCO3)ccc21 (stereo unspecified), the inhibition is reported as -36.5%. For COc1ccc2c(c1)CCc1c(C(=O)N3CCc4ccccc4C3)noc1-2, the inhibition was 73.7% (active). Cc1ccc(SC(=O)COc2ccc(C)c(C)c2)cc1 gave an inhibition of 13.5%. With O=C(Nc1cccc2ncccc12)C(Cl)(Cl)Cl the inhibition was 49.6%. In the case of COc1ccc(S(=O)(=O)N2CCN(c3ncnc4c(-c5ccccc5)nsc34)CC2)cc1, the inhibition is reported as 51.9% (active). CC(=O)Oc1cccc(N2C(=O)C3CC=C(Cl)CC3C2=O)c1 (stereo unspecified) showed an inhibition of 3.2%. Compound CC1(C)CC(=O)C2=C(C1)NCN(CCCN1CCOCC1)C2 has an inhibition of 3.8%. For COc1ccc(NC(=O)CSc2nc(N)c(-c3ccccc3)c(=O)[nH]2)cc1, the inhibition was 3.1%. Compound Cc1cccc(OCc2nnc(SCC(=O)N3CCN(C(=O)c4ccco4)CC3)n2C)c1C has an inhibition of 5.9%. Clc1ccc(-c2cc(COc3ccccc3)no2)cc1Cl was tested, and the inhibition was -0.8%. In the case of Cn1c(=O)c(=O)n(C)c2cc(S(=O)(=O)NCCc3ccccc3)ccc21, the inhibition is reported as 23.4%. CCCCCN(C(=O)NC(=O)Nc1ccccc1C)S(C)(=O)=O gave an inhibition of 32.9%. Work on Cn1c(=O)[nH]c(=O)c2c1nc(N1CCCCCC1)n2CC(=O)c1ccccc1 yielded an inhibition of 7.5%. In the case of Cc1ccc(-n2c(SCC(=O)NCc3ccc4c(c3)OCO4)nnc2-c2cccnc2)c(C)c1, the inhibition is reported as 62.7% (active). For O=C(NC1CCc2ccccc21)C12CN(Cc3ccccc3)CC1C(c1cccc([N+](=O)[O-])c1)=NO2 (stereo unspecified), the inhibition was 42.7%. Cc1c(-c2ccccc2)nc(N)c(C#N)c1-c1cccs1 gave an inhibition of 29.3%. Cc1nn(C(=O)c2ccoc2C)c(N)c1-c1ccccc1 showed an inhibition of 26.4%. Cc1ccc(S(=O)(=O)N2CCC(C(=O)N[C@@H](C)C(=O)NCCc3ccccc3)CC2)cc1 was tested, and the inhibition was -25.2%. In the case of COC(=O)C1=C(C)NC(=O)NC1/C=C/c1ccccc1 (stereo unspecified), the inhibition is reported as -0.6%. Oc1ccccc1/C=N/n1c(-c2cccs2)n[nH]c1=S gave an inhibition of 0.5%. COC(=O)c1[nH]c2ccccc2c1NS(=O)(=O)c1ccc(OC)cc1OC was tested, and the inhibition was 74.8% (active). Compound O=c1c([N+](=O)[O-])cc(C(F)(F)F)cn1Cc1cccc(Cl)c1 has an inhibition of 23.9%. CCn1cc(C(=O)NCc2ccc(OC)cc2OC)c(=O)c2ccc(C)nc21 showed an inhibition of 15.3%. For Cc1ccc(OCC(O)CN2CCN(CC(O)COc3ccc(C)cc3Cl)CC2)c(Cl)c1 (stereo unspecified), the inhibition was -10.1%. Work on CCCC(C(=O)N1CCOCC1)N1C(=O)C2C3C=CC(C3)C2C1=O (stereo unspecified) yielded an inhibition of -2.2%. For O=C(CCn1c(SCC(=O)c2ccccc2)nc2ccccc2c1=O)NCc1ccc(F)cc1, the inhibition was 91.5% (active). CCCNC(=S)NC1CC2CCCC(C1)N2CC(C)C (stereo unspecified) gave an inhibition of -4.2%. Work on Cc1cc2nc(-c3ccc(NC(=O)c4cccnc4)cc3)oc2cc1C yielded an inhibition of 7.6%. CCOC(=O)CN1C(=O)C(=O)c2cc(C)ccc21 showed an inhibition of 8.3%. Cc1cccc(NC(=O)c2cc(N3C(=O)CCC3=O)ccc2Cl)n1 was tested, and the inhibition was 20.2%. With CC1CC(C)CN(S(=O)(=O)c2cccc(C(=O)N3C(=O)c4cccc(N)c4C3=O)c2)C1 (stereo unspecified) the inhibition was 13.8%. CCOC(=O)Cn1c(N)c(C(=O)OC)sc1=S was tested, and the inhibition was 57.8% (active). O=C(CNC(=O)c1ccco1)OCC(=O)c1ccccc1 gave an inhibition of -2.5%. Work on CC(C)(C)NC(=O)NC(=O)COC(=O)Cn1c(C(F)(F)F)nc2ccccc21 yielded an inhibition of 43.9%. With C=CCn1c(Cn2nnc3ccccc32)nnc1SCC(=O)N/N=C/c1cc(Br)cc(OC)c1O the inhibition was 54% (active). For CCOCCCN1C(=O)CN(C2CCCCC2)C(=O)C1c1ccc(OCC)c(OC)c1 (stereo unspecified), the inhibition was 15.3%.
